The list is not random: actives were taken first. Their share in the collection is about 15%.
HCMV antiviral: blocks human cytomegalovirus replication; HFF cells, HCMV-luciferase reporter, 72 h; hits give low values; activity change, negative = inhibition, % at 57.5 µM; actives 4.5% (n = 410,000); AID 1259415; in the data active means activity change below about -60%; inconclusive means no clear call, values can overlap the other calls; inactive means above about -39%
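Two compound doses tested in HFFs infected with HCMV-luciferase, MOI 1 PFU/cell, 72 h at 37C. Lysate luminescence read with OneGlo; data normalized against buffer-only and 10uM Salinomycin inhibitor controls.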
HCV inh: HCV inhibition; Huh7.5.1 HCVcc-Cre infection, luciferase reporter, 44 h; Potency, µM (highest dose often 41.8 µM), usual class: inhibitors; actives 3.4% (n = 340,000)
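HCVcc-Cre virus at an moi near 0.5 was added right after compound to cells cultured 4 h from seeding (1,000 cells/well). Luciferase activity was determined 44 h later, 15 min after substrate addition at RT.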
SARS PLP yeast: inhibitors of SARS-CoV papain-like protease in yeast. Potency, µM (titrated, usually from 32.9 µM), usual class: activators. actives 0.19% (n = 330,000). S. cerevisiae expressing SARS-CoV PLpro, growth rescue; calls by dose curve; further: nearly all actives have a fitted effect of over 55% in size
Pf growth 48h: inhibits P. falciparum growth in the first generation, 48 h | P. falciparum luciferase growth in erythrocytes, 48 h | Potency, µM (titrated, usually from 28.7 µM), hits mostly inhibitors | actives 5.9% (n = 310,000) | AID 504832
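Here the parasites carry a stable luciferase gene and grow inside erythrocytes in Albumax-based RPMI medium with compound for one erythrocytic cycle. Activity is scored as loss of luminescent signal.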
Pf growth 96h: P. falciparum growth inhibition at 96 hour, primary screen for plastid delayed-death inhibitors; Potency, µM (titrated, usually from 28.7 µM), actives largely listed as inhibitors; actives 6.9% (n = 320,000); P. falciparum luciferase reporter growth, 96 h
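Plates of compound plus infected erythrocytes (2% hematocrit, 0.05% parasitemia final) incubate 96 hours, 37 C, 5% CO2. Detection reagent added; reduced luminescence from the parasites' luciferase reporter flags inhibition.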
Sm TGR block: S. mansoni TGR enzyme inhibition; actives 3% (n = 360,000); Potency, µM (titrated, usually from 114 µM), most hits filed as inhibitors; Q962Y6; purified TGR, DTNB reduction, TNB absorbance 405 nm; further: nearly all actives have a fitted effect of over 60% in size
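TGR 20 nM + NADPH 100 uM (dispensed conc.), cpd preinc 15 min RT; start with NADPH (500 uM addition) then DTNB (15 mM addition). Kinetic TNB absorbance, 405 nm filter. Four-parameter Hill fit across titration.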
Each line names hits and unclear results; the compound was inactive in the other large screens; ! = not confirmed by another sample. Unless noted, the call rests on the fitted dose curve; in most records, active means well fitted curve in the direction sought with a large enough effect; inconclusive means small, poorly fitted or top-dose-only effect, or another doubt; inactive means no such curve, though single readings can be large; an effect the other way counts as inactive or inconclusive.

Nc1nc2n(n1)C(=O)CC(c1ccccc1)N2 (stereo unspecified)	Pf growth 96h 9.3µM
CCN(CC)C(=O)Cn1cnc2sc(C(=O)NCCCN3CCOCC3)c(C)c2c1=O	none
Cc1ccc(-c2cc(C(F)(F)F)n3nc(C(=O)NCCCn4ccnc4)cc3n2)cc1C	HCV inh 5.01µM, Pf growth 48h inconclusive, Pf growth 96h inconclusive
CCCCN1C(=O)C(=O)N(CC(=O)c2ccc3c(c2)CCCC3)C1=O	none
COc1ccccc1NC(=S)N(Cc1ccco1)Cc1cc2cc(C)ccc2[nH]c1=O	HCMV antiviral -61, HCV inh inconclusive, Pf growth 48h 12µM, Pf growth 96h inconclusive
O=C(Nc1cccc(-c2nc3ccccc3s2)c1)c1cc(-n2cnnc2)ccc1Cl	HCV inh 13µM (no result: HCMV antiviral)
CCCN(CCC)C(=O)Cn1c(=O)n(-c2ccc(OC)cc2OC)c(=O)c2c3c(sc21)CCC3	none (no result: HCV inh, SARS PLP yeast, Pf growth 48h, Pf growth 96h)
O=C1CCN(Cc2ccc(O)cc2)CCN1CCO	HCMV antiviral -68!, Sm TGR block inconclusive
O=S(=O)(c1ccccc1)N(F)S(=O)(=O)c1ccccc1	Sm TGR block inconclusive
CC(C)NC(=O)CN1CCN(Cc2nc(C(c3ccccc3)c3ccccc3)no2)CC1	HCMV antiviral inconclusive, Pf growth 48h 9.3µM
CC1=Nc2cc(C(=O)NC3CCCCC3)ccc2Sc2ccc(Cl)cc21	HCMV antiviral -86.7 (no result: HCV inh, SARS PLP yeast, Pf growth 48h, Pf growth 96h)
O=C1CCN(Cc2ccccc2)CCN1CCO	HCMV antiviral inconclusive, Pf growth 96h inconclusive
COc1ccc(Cl)cc1NC(=O)Cn1ncc2c3ccccc3n(Cc3ccccc3)c2c1=O	HCMV antiviral -68 (no result: HCV inh, SARS PLP yeast, Pf growth 48h, Pf growth 96h)
CCOC(=O)c1ccc(N2C(=O)CC(N3CCC(O)(c4ccc(Cl)cc4)CC3)C2=O)cc1 (stereo unspecified)	Sm TGR block 22µM
COc1cc(CNc2ccccc2SC)ccc1O	Sm TGR block 2.24µM (no result: HCV inh)
COC(=O)c1ccc(C(=O)OC)c(NC(=S)N2CCCC(C)C2)c1 (stereo unspecified)	SARS PLP yeast inconclusive
O=C(Cn1c(=O)n(Cc2ccco2)c(=O)c2c3c(sc21)CCCCC3)c1ccccc1	Sm TGR block 35µM (no result: HCV inh)
CCN(CC)CCOC(=O)c1ccc(NC(=O)c2nn(C)c3c2COc2ccccc2-3)cc1	HCMV antiviral -87 (no result: HCV inh, SARS PLP yeast, Pf growth 48h, Pf growth 96h)
O=C1CN=C(Nc2ccccc2)N1Cc1cccs1	none (no result: Pf growth 96h)
Cc1cc(C(=O)CSc2cccc[n+]2[O-])c(C)n1-c1ccccc1	none
O=C(CCNC(=O)c1ccc(Br)cc1)NC1CCCc2ccccc21 (stereo unspecified)	HCMV antiviral -81.2, Pf growth 48h inconclusive
Cc1cc(OCc2nc(N)nc(N)c2-c2ccc(Cl)c(Cl)c2)ccc1[N+](=O)[O-]	HCMV antiviral -100.1, HCV inh inconclusive (no result: SARS PLP yeast, Pf growth 48h, Pf growth 96h, Sm TGR block)
O=C(Nc1cccc(-c2nc3ccccc3o2)c1)c1cc([N+](=O)[O-])ccc1N1CCOCC1	none (no result: HCV inh, SARS PLP yeast, Pf growth 48h, Pf growth 96h)
Cc1c(C)c2ccc(OCC(=O)NC(Cc3ccc(Cl)cc3)C(=O)O)cc2oc1=O (stereo unspecified)	HCV inh inconclusive, Pf growth 96h inconclusive
O=C(NCCOc1ccccc1Cl)C(=O)NCCOc1ccccc1Cl	Pf growth 96h 2.94µM
Nc1nc2n(n1)C(c1cccs1)CC(c1ccccc1)N2 (stereo unspecified)	Pf growth 96h inconclusive
CCOc1ccc2nc(CN3CCN(Cc4ccccc4OCC)C(CCO)C3)ccc2c1 (stereo unspecified)	Pf growth 48h inconclusive, Pf growth 96h inconclusive, Sm TGR block inconclusive
FC(F)Oc1ccc(NC(=S)NC23CC4CC(CC(C4)C2)C3)cc1	HCV inh inconclusive, SARS PLP yeast inconclusive, Pf growth 48h 4.1µM, Pf growth 96h 4.1µM
Cc1cccc(CSc2ncc(Cl)c(C(=O)Nc3sc4c(c3C(N)=O)CCCC4)n2)c1	none (no result: HCV inh, SARS PLP yeast, Pf growth 48h, Pf growth 96h)
O=C(Cc1ccc(F)cc1)Nc1nc(-c2ccc(F)c(F)c2)cs1	HCV inh inconclusive, Pf growth 96h inconclusive
COc1cc2c(cc1NC(=O)C(C)OC(=O)C1CC(=O)N(Cc3ccco3)C1)oc1ccccc12 (stereo unspecified)	HCV inh 14.1µM (no result: Pf growth 48h)
Clc1cccc(CN2CCN(c3ncccn3)CC2)c1Cl	HCMV antiviral inconclusive, Pf growth 96h 13µM
CCNC(=O)C12CCC(C)(C(=O)O1)C2(C)C (stereo unspecified)	none
CCCCNS(=O)(=O)c1cccc(NC(=O)[C@@H]2O[C@H](CO)[C@H](O)[C@H](O)[C@H]2O)c1	none (no result: HCV inh, SARS PLP yeast, Pf growth 48h, Pf growth 96h, Sm TGR block)
Cc1c(NC(=O)CN2CCN(c3ccc(O)cc3)CC2)c(=O)n(-c2ccccc2)n1C	Pf growth 48h inconclusive, Pf growth 96h 6.6µM
Cc1ccc(-n2c(C)cc(C(=O)OCC(=O)N(C)C3CCS(=O)(=O)C3)c2C)cc1 (stereo unspecified)	Pf growth 48h 1.7µM
CC(=O)c1ccc(NC(=O)c2nc(-c3ccc(Cl)cc3)n3c2CCCCC3)cc1	none (no result: HCV inh, SARS PLP yeast, Pf growth 48h, Pf growth 96h)
COc1ccc(N2CCN(S(=O)(=O)c3csc(C(N)=O)c3)CC2)cc1	none (no result: HCV inh, SARS PLP yeast, Pf growth 48h, Pf growth 96h)
CC1CCN(C(=O)CN2C(=O)C(=O)N(C)C2=O)c2ccccc2S1 (stereo unspecified)	none
CC(=O)c1cccc(-c2cnc3ccc(-c4cccc(CO)c4)nn23)c1	HCMV antiviral -95 (no result: HCV inh, SARS PLP yeast, Pf growth 48h, Pf growth 96h, Sm TGR block)
CC1(c2ccccc2)CC(C)(C)N(C(=O)c2cccc(Cl)c2)c2ccccc21 (stereo unspecified)	HCMV antiviral -72 (no result: HCV inh, SARS PLP yeast, Pf growth 48h, Pf growth 96h)
O=C(NCCN1CCOCC1)/C(=C/c1ccc(Cl)cc1)NC(=O)c1ccccc1	HCV inh inconclusive
CCO[C@@H]1OC(C(=O)Nc2ccccc2)=C[C@H](c2ccccc2)[C@H]1CCCO	HCMV antiviral -60.7
CC(C)(C)c1ccc(OCCNCc2ccccc2)cc1	none
COC(=O)CSC1=C(C#N)C(c2ccc3c(c2)OCO3)C2=C(CCCC2=O)N1 (stereo unspecified)	Pf growth 96h inconclusive (no result: HCMV antiviral)
COc1ccccc1C(=O)Nc1nc(-c2ccc(S(=O)(=O)N3CCOCC3)cc2)cs1	HCMV antiviral -95, HCV inh 3.5µM, Pf growth 96h inconclusive (no result: Pf growth 48h)
